Laboratory results taken from PubChem BioAssay.
A number with no mark means an inactive call. No rule for the calls is given here. Positions of bridges follow the written chain, without caps; N, C: chain ends. Non-standard residues stand in square brackets, D forms with d. Residues, ends and D or L forms follow the SMILES beside them. *: point of attachment. Octanoyl(6-Me) = CCC(C)CCCCC(=O)*; Dab = NCC[CH](N)C(=O)O

System: Aerobactin synthetase IucA (Klebsiella pneumoniae hvKP1)
Assay: IucA enzyme inhibition, primary screen, biochemical, Spectrum library (AID 1346200);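 also: 100% = wells without compound and 0% = wells lacking enzyme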
Conditions: malachite green pyrophosphate, A620, at 8 µM, stronger effect = lower value

| SMILES | activity remaining [%] |
| --- | --- |
| C[C@H]1[C@H](NC(=O)/C(=N/OC(C)(C)C(=O)O)c2csc(N)n2)C(=O)N1S(=O)(=O)O (stereo in doubt) | 113 |
| C#C[C@]1(O)CCC2C3CCC4=CC(=O)CC[C@@H]4C3CC[C@@]21C (stereo not given in full) | 108 |
| COC(=O)C(N)CS (stereo not given) | 122 |
| Nc1ccc(S(=O)(=O)NC(=O)c2ccccc2)cc1 | 109 |
| CC(C)C(C)/C=C/C(C)C1CCC2C3=CC=C4CC(O)CCC4(C)C3CCC21C (stereo not given) | 111 |
| O=C(CCBr)N1CCN(C(=O)CCBr)CC1 | 107 |
| CO[C@H]1C[C@H](O[C@H]2[C@H](C)[C@@H](OC3O[C@H](C)C[C@H](N(C)C)[C@H]3O)[C@@H](C)C[C@]3(CO3)C(=O)[C@H](C)[C@@H](O)[C@@H](C)[C@@H](C)OC(=O)[C@@H]2C)O[C@@H](C)[C@@H]1O (stereo not given in full) | 107 |
| c1ccc2[nH]c(-c3cscn3)nc2c1 | 111 |
| CC(=O)/C(=C\c1ccccc1)CC(=O)O | 98.6 |
| C#C[C@]1(O)CCC2C3CCC4=CC(=O)CC[C@@H]4C3CC[C@@]21CC (stereo not given in full) | 123 |
| O=C(O)C1=C[C@@H](O)[C@@H](O)[C@H](O)C1 | 86.3 |
| OC1C(O)C(O)C(O)C(O)C1O (stereo not given) | 103 |
| CC/C(=C(/CC)c1ccc(O)cc1)c1ccc(O)cc1 | 104 |
| CC1(C)C[C@@H]2C(=O)CC[C@H]3O[C@]3(C)CC[C@H]21 | 110 |
| COc1ccccc1OCC(O)COC(N)=O (stereo not given) | 108 |
| O=C1NS(=O)(=O)c2ccccc21 | 102 |
| C=CC1=C(C(=O)O)N2C(=O)[C@@H](NC(=O)/C(=N\O)c3csc(N)n3)[C@H]2SC1 (stereo in doubt) | 103 |
| COC(=O)C1=CO[C@@H](O[C@@H]2O[C@H](CO)[C@@H](O)[C@H](O)[C@H]2O)[C@@H]2[C@@H](C)[C@@H](O)C[C@H]12 | 101 |
| COc1ccc([C@@H](C)C(=O)c2ccc(O)cc2O)cc1 | 118 |
| O=c1cc(-c2ccccc2)oc2cc(O)c(O)c(O)c12 | 122 |

| SMILES | activity remaining [%] |
| --- | --- |
| CCOC(=O)C1=C(O)C(=O)N(Cc2ccccc2)C1 | 96.2 |
| CO/N=C(\C(=O)NC1C(=O)N2C(C(=O)OCOC(=O)C(C)(C)C)=C(/C=C\c3scnc3C)CSC12)c1csc(N)n1 (stereo not given) | 120 |
| CCC(C)CCCCC(=O)NC(CCN)C(=O)NC(C(=O)NC(CCN)C(=O)NC1CCNC(=O)C(C(C)O)NC(=O)C(CCN)NC(=O)C(CCN)NC(=O)C(CC(C)C)NC(=O)C(Cc2ccccc2)NC(=O)C(CCN)NC1=O)C(C)O (stereo not given) ({Octanoyl(6-Me)}-[Dab]T[Dab][Dab][Dab]FL[Dab][Dab]T; lactam 4-C; configuration not given here) | 121 |
| COc1ccc(-c2cc(=O)c3ccccc3o2)cc1OC | 109 |
| COc1ccc(-c2cc(=O)c3cc(OC)ccc3o2)cc1 | 95.7 |
| CC(C)=CCCC(C)[C@@H]1CC[C@]2(C)C3=C(CC[C@@]12C)C1(C)CC[C@H](O)C(C)(C)C1CC3 (stereo not given in full) | 124 |
| COc1ccc(/C=C/C(=O)c2cc(O)ccc2O)cc1 | 87.4 |
| O=C1c2ccccc2C(=O)c2c(O)c(O)cc(O)c21 | 118 |
| COc1cc(N)c(Cl)cc1C(=O)NC1CCN(Cc2ccccc2)CC1 | 119 |
| COc1ccc2c(c1)c(CC(=O)OCC(=O)O)c(C)n2C(=O)c1ccc(Cl)cc1 | 92.7 |
| CCCN(CCC)S(=O)(=O)c1ccc(C(=O)O)cc1 | 93.6 |
| CCN(CC)CCOc1ccc(/C(=C(\Cl)c2ccccc2)c2ccccc2)cc1 | 111 |
| CC(=O)O[C@@H]1CC2C(C)(C)C(=O)C=C[C@]2(C)C2CC[C@@]3(C)[C@H](c4ccoc4)OC(=O)[C@H]4O[C@]43[C@@]21C (stereo not given in full) | 104 |
| O=C1C=C(O)c2ccccc2C1=O | 123 |
| CCC(=O)OCC(=O)[C@@]1(OC(=O)CC)[C@H](C)CC2C3C([C@@H](O)C[C@@]21C)[C@@]1(C)C=CC(=O)C=C1C[C@H]3Cl (stereo not given in full) | 106 |
| Cc1cc(C(C)(C)CC(C)(C)C)ccc1OCCOCC[N+](C)(C)Cc1ccccc1 | 118 |
| Oc1c(I)cc(I)c2cccnc12 | 102 |
| C[C@H]1[C@H](C)CC[C@]2(C(=O)O)CC[C@]3(C)C(=CCC4[C@@]5(C)C[C@@H](O)[C@H](O)[C@@](C)(CO)C5CC[C@]43C)[C@H]12 (stereo not given in full) | 102 |
| CC(C1OC(C)(C)C(O)C1O)[C@@H]1CC[C@]2(C)C3=CCC4C(C)(C)C(=O)CC[C@]4(C)C3CC[C@@]12C (stereo not given in full) | 111 |
| O=C1C=CC2=C3c4cc(O)c(O)cc4CC3(O)COC2=C1O (stereo not given) | 94.5 |

| SMILES | activity remaining [%] |
| --- | --- |
| COc1cc(OC)cc(OC)c1 | 117 |
| CC(=O)C1CC[C@H]2C3CC[C@H]4C[C@H](O)CC[C@]4(C)C3CC[C@]12C (stereo not given in full) | 93.6 |
| Oc1cccc(O)c1 | 116 |
| C=CCc1ccc(OC(=O)c2ccccc2)c(OC)c1 | 95.9 |
| Cc1onc(-c2ccccc2)c1C(=O)NC1C(=O)N2[C@@H]1SC(C)(C)[C@@H]2C(=O)O (stereo not given in full) | 106 |
| COc1cc(O)c(C)c(O)c1 | 112 |
| CC(C)(C)NC[C@H](O)c1ccc(O)c(CO)c1 | 112 |
| COc1ccc2c(=O)c(CC(=O)O)coc2c1 | 117 |
| C=CCCCCCCCCC(=O)O | 111 |
| C[C@@H]1O[C@@H](O[C@H]2[C@H](Oc3cc(O)c4c(=O)cc(-c5ccc(O)cc5)oc4c3)O[C@H](CO)[C@@H](O)[C@@H]2O)[C@H](O)[C@H](O)[C@H]1O | 90.6 |
| NS(=O)(=O)c1cc2c(cc1C(F)(F)F)NC(Cc1ccccc1)NS2(=O)=O (stereo not given) | 98.7 |
| Cc1cccc(N(C)C(=S)Oc2ccc3ccccc3c2)c1 | 116 |
| CS(=O)(=O)c1ccc([C@@H](O)[C@@H](CO)NC(=O)C(Cl)Cl)cc1 | 124 |
| C=C1C(C2(C)C=CC(=O)C(C)(C)C2CC(=O)OC)CC[C@@]2(C)[C@H](c3ccoc3)OC(=O)C3OC132 (stereo not given in full) | 105 |
| COc1ccc(OC)c(C(O)CNC(=O)CN)c1 (stereo not given) | 99.4 |
| O=C1O[C@H](C(O)CO)C(O)=C1O (stereo not given in full) | 92.2 |
| CCC(c1ccc(O)cc1)C(CC)c1ccc(O)cc1 (stereo not given) | 121 |
| CCCCCN=C(N)N/N=C/c1c[nH]c2ccc(OC)cc12 | 108 |
| CC(C)=CCC1=C(O)c2ccccc2C(=O)C1=O | 119 |
| CC1=C(/C=C/C(C)=C/C=C/C(C)=C/C=C/C=C(C)/C=C/C=C(C)/C=C/C2=C(C)CCCC2(C)C)C(C)(C)CCC1 | 123 |
